A selection: hits, their analogues and other compounds. The true share with any hit is near 9.5%.
RE007 growth inh: qHTS Assay for Inhibitors of the HIV-1 protein Vpr; Potency, µM (highest dose often 92.2 µM), inactives show top-dose activity change, negative = less growth, usual class: inhibitors; AID 651644, 2012; S. pombe RE007 Vpr strain, BacTiter-Glo ATP luminescence, 24 h; actives 0.21% (n = 360,000); active means well fitted falling curve with a large enough effect; inconclusive means small, poorly fitted or top-dose-only effect; inactive means no such curve, though single readings can be large or run the other way; further: on the % scale 0 is the no-effect control and ±100 the full control effect; nearly all actives have a fitted effect of over 50% in size
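Fission yeast RE007 carrying one integrated HIV-1 vpr copy, seeded at OD 0.01 in PMG+AL medium with 23 nL pinned compound. Grown 24 h at 30 degrees; viability read by BacTiter-Glo luminescence after 5 min.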
Pf growth 48h: Primary qHTS for delayed death inhibitors of the malarial parasite plastid, 48 hour incubation | P. falciparum luciferase growth in erythrocytes, 48 h | Potency, µM (top dose mostly 28.7 µM), without a hit: at the highest dose activity change, negative = inhibition, actives largely listed as inhibitors | actives 5.9% (n = 310,000) | AID 504832, 2011; active means well fitted inhibition curve with a large enough effect; inconclusive means small, poorly fitted or top-dose-only effect, or another doubt; inactive means no such curve, though single readings can be large or run the other way; further: on the % scale 0 is the no-effect control and ±100 the full control effect
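Luminescence readout; reporter = integrated firefly luciferase in P. falciparum. RBC culture at 2% hematocrit, 0.1% parasitemia final, 37 C/5% CO2; decreased signal taken as growth inhibition.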
Pf growth 96h: Primary qHTS for delayed death inhibitors of the malarial parasite plastid, 96 hour incubation | P. falciparum luciferase reporter growth, 96 h | Potency, µM (doses to about 28.7 µM), for inactives: top-dose activity change, negative = inhibition, most hits filed as inhibitors | actives 6.9% (n = 320,000) | AID 504834, 2011; active means well fitted inhibition curve with a large enough effect; inconclusive means small, poorly fitted or top-dose-only effect, or another doubt; inactive means no such curve, though single readings can be large or run the other way; further: on the % scale 0 is the no-effect control and ±100 the full control effect
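Erythrocytes infected with luciferase-expressing P. falciparum were dispensed at 2% hematocrit and 0.05% parasitemia (final), then incubated with compounds 96 hours at 37 C in 5% CO2. Luminescence after detection reagent addition reported growth.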
NS1 inh: qHTS Assay for Inhibitors of Influenza NS1 Protein Function; Potency, µM (series often up to 46.1 µM), for the others: at the top dose activity, positive = more growth; actives 0.4% (n = 270,000); further: actives are rising curves; nearly all actives have a fitted effect of over 50% in size
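OD600 was taken as the measure of yeast growth restored by compound in an NS1-expressing S. cerevisiae strain. Cells had been washed out of glucose medium and diluted 1:100 into galactose -URA medium, pH 6.0.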
SARS PLpro yeast: qHTS of Yeast-based Assay for SARS-CoV PLP. S. cerevisiae expressing SARS-CoV PLpro, growth rescue. Potency, µM (titrated, usually from 32.9 µM), without a hit: at the highest dose activity, positive = growth rescue, usual class: activators. actives 0.19% (n = 330,000). AID 485353, 2010; further: 0% is about no effect; nearly all actives have a fitted effect of over 55% in size
Starred values were filed as active, the others as inactive; u = inconclusive; x = no result shown; [ ] = dose if it differs, or a comment. Unless noted, the call rests on the fitted dose curve. Potency means the concentration at half of the fitted maximal effect.

SMILES	RE007 growth inh	Pf growth 48h	Pf growth 96h	NS1 inh	SARS PLpro yeast
Cc1cc(C(=O)CSc2nnc(-c3ccccc3)o2)c(C)n1CC1COc2ccccc2O1 (stereo unspecified)	2%	u	3.3µM*	3%	6%
CCC(=O)OCC(=O)C1(OC(=O)CC)[C@H](C)C[C@H]2[C@H]3[C@H]([C@@H](O)C[C@@]21C)[C@@]1(C)C=CC(=O)C=C1C[C@H]3Cl (stereo partly specified)	-6%[18.4 µM]	u	0%	x	x
CN(Cc1cc(C(C)(C)C)cc(Br)c1O)Cc1cc(C(C)(C)C)cc(Br)c1O	x	x	x	-15%	x
COc1ccc2ncc(S(=O)(=O)c3ccccc3)c(N3CCC4(CC3)OCCO4)c2c1	3%	8.3µM*	u	-14%	-59%
Oc1ccc(Br)cc1/C=N/n1cnc2ccccc21	-22%	3.3µM*	2.3µM*	-61%	-12%
COc1cc(OC)cc(Oc2ccc(S(=O)(=O)N3CCCCC3)cc2[N+](=O)[O-])c1	4%	8.3µM*	u	19%	0%
Cc1nc(CN2C(=O)C3(CCC3)ON=C2c2cccc(Cl)c2)cs1	10%[18.4 µM]	x	x	x	x
COc1cc(C(=O)Oc2cc(N)n(S(=O)(=O)c3ccccc3)n2)cc(OC)c1OC	-13%	24%	-25%	-10%	-3%
CCCCn1c(N)c(N(CC(C)C)C(=O)CCCc2nc3ccccc3s2)c(=O)[nH]c1=O	2%	u	u	x	0%
Cc1cc(CN2CCCC(C(=O)Nc3ccc(-c4nc5ccccc5[nH]4)cc3)C2)n[nH]1 (stereo unspecified)	-2%	u	7%	7%	5%
O=C(NCC(c1ccco1)N1CCN(c2ccccc2)CC1)OCc1ccccc1 (stereo unspecified)	-6%	u	4.1µM*	-20%	-1%
CCCCn1c(N)c(N(CC(C)C)C(=O)CSc2ccccc2C)c(=O)[nH]c1=O	-2%	2%	u	x	0%
CC(C)=CCN1CCN(Cc2cnc(-c3ccccc3)s2)CC1CCO (stereo unspecified)	2%	u	-15%	-7%	-1%
O=C(C(=O)N1CCc2ccccc2C1)c1cn(CC(=O)N2CCCC2)c2ccccc12	6%	7%	13%	6%	21%
COc1cc(/C=C(/C#N)c2ccccc2F)ccc1OCc1ccccc1	-5%	12µM*	-4%	-5%	18%
Cc1cc(Oc2cc(N)cc([N+](=O)[O-])c2)ccc1Cl	-3%	14%	8.3µM*	8%	13%
Cc1nnc(Cn2cnc3c2c(=O)n(C)c(=O)n3C)o1	3%	-12%	12%	6%	6%
CCCCOc1ccc(OCCSc2nc3ccccc3n2CC(=O)O)cc1	11%	-14%	u	10%	-3%
C1CCC(Nc2nnnn2C2CCCCC2)CC1	16%	21%	6%	3%	3%
CC(C)(C)c1ccc(C(=O)NC2CCS(=O)(=O)C2)cc1 (stereo unspecified)	0%	41%	-1%	-9%	-2%
O=[N+]([O-])c1ccc(N2CCN(Cc3ccc(Br)o3)CC2)cc1	5%	-15%	-12%	-18%	-4%
O=C(/C=C/c1ccc(Cl)cc1)NC(=S)Nc1ccc(NC(=O)c2ccco2)cc1	-2%	-14%	15µM*	12%	2%
CN1C(=O)N(C)C2(c3ccccc3)Nn3c(s/c(=C/c4ccccc4F)c3=O)=NC12c1ccccc1 (stereo unspecified)	x	3%	x	-1%	5%
CC(C)CCNc1nc(N)c([N+](=O)[O-])c(N2CCCCCC2)n1	9%	3.7µM*	2.1µM*	-53%	-3%
CC1=CC(=C(C#N)C#N)c2ccccc2N1C	6%	12µM*	13%	x	1%
Cc1cccc(-c2nn(-c3ccccc3)cc2C(=O)NCC(c2cccs2)N2CCOCC2)c1 (stereo unspecified)	-18%	13µM*	u	x	7%
Cc1cc(F)c(F)c(C(=O)N2CCC(C)CC2)c1Cl	4%	19%	-7%	0%	0%

From PubChem BioAssay
